Experimental data as given in PubChem BioAssay (NCATS).
Values without a mark were called inactive. Records with an inconclusive call do not appear. Calls of active or inactive are those of the source. Unless noted, calls follow the shape of the dose curve; as a rule, active = well fitted curve in the direction sought with a large enough effect; inconclusive = small, poorly fitted or top-dose-only effect, or another doubt; inactive = no such curve, though single readings can be large; an effect the other way counts as inactive or inconclusive.

Key:
[1] = molecular target: Lysosomal acid glucosylceramidase (Homo sapiens) (UniProt P04062); assay: Glucocerebrosidase-p2 (AID 348; in the data active = potency below about 10 µM; also: potency is read from the fitted curve at half-maximal effect); conditions: purified GBA, blue fluorogenic substrate, 40 min
How it was run: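 Normal human glucocerebrosidase (0.2 nM) with blue fluorogenic substrate (80 uM final) in citrate/phosphate pH 5.9 with 10mM sodium taurocholate, 0.01% tween-20; 40 min RT, NaOH/glycine stop; fluorescence Ex 365/Em 440; AC50 from a titration from 0.6 nM upwards.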

[2] = AP1 Signaling Pathway (AID 357; active = well fitted curve in either direction with a large enough effect, not every such curve was filed as active;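 also: ME-180 reporter cells stimulated with EGF at its EC50 level; % is scaled to controls: 0 for no effect and ±100 for the full control effect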); conditions: ME-180 AP-1-bla reporter, EGF-induced, beta-lactamase ratio, 5 h; at 7.69 µM (top of the series) unless noted
How it was run: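 First, ME-180 AP-1-bla cells were cultured overnight at 37 °C in low-serum Opti-MEM. Next, titrated compounds with EC50 EGF were incubated 5 hours. Finally, CCF4 was added for 2.5 hours and the 460/530 nm ratio recorded.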

[3] = molecular target: Cytochrome P450 1A2 (Homo sapiens) (UniProt P05177); assay: p450-cyp1a2 (AID 410; calls by dose curve; also: potency is read from the fitted curve at half-maximal effect;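 as to activity change, negative = inhibition: -100% = full effect of reference inhibitor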); conditions: recombinant CYP1A2, luciferin-ME demethylation, luminescence; series mostly up to 57 µM
How it was run: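 Read-out is luminescence from luciferin produced by CYP1A2 demethylation of Luciferin-ME (100uM, at Km). Detection reagent stopped the 60 min NADPH-dependent reaction; signals were normalized to 57 uM furafylline.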

[4] = Stat Signaling Pathway (AID 446; active = well fitted curve in either direction with a large enough effect, not every such curve was filed as active;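 also: ME-180 cervical cancer cells given 40 pM IL-6 alongside compound; SIE-controlled beta-lactamase reporter measured as 460/530 nm FRET emission ratio; % is scaled to controls: 0 for no effect and ±100 for the full control effect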); conditions: ME-180 SIE beta-lactamase reporter, IL-6 stimulated, 5 h; at 7.69 µM (top of the series) unless noted
How it was run: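 Overnight-plated ME-180 cells bearing a STAT Inducible Element beta-lactamase reporter; 5 h co-exposure to compound and 40 pM IL-6; values normalized to 300 pM IL-6 and 125 nM JAK inhibitor controls.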

[5] = molecular target: Glucocorticoid receptor (Homo sapiens) (UniProt P04150); assay: GR-EFC Redistribution (AID 451; calls by dose curve; also: potency is read from the fitted curve at half-maximal effect); conditions: CHO-K1 GR-EFC translocation, beta-gal luminescence, 2 h
How it was run: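 CHO-K1 cells expressing nuclear EA and GR-ED fragments of b-gal; compounds titrated up to 46 uM final, 2 h at 37 C. GR nuclear translocation read as complemented b-gal luminescence after 1 h RT detection.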

[6] = molecular target: Mitogen-activated protein kinase 10 (Mus musculus) (UniProt Q61831); assay: JNK3 AlphaScreen Assay (AID 530; active = well fitted curve in either direction with a large enough effect, not every such curve was filed as active;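 also: kinase came from lysate of stimulated human HepG2 cells; signal reports phosphorylation of biotinylated GST-cJun 1-79 at Ser73 with 10 µM ATP; % is scaled to controls: 0 for no effect and ±100 for the full control effect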); conditions: JNK3 lysate, c-Jun phosphorylation; series mostly up to 57.1 µM
How it was run: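 HepG2 lysate (IL-1b/TNFa pre-activated) + biotin-GST-cJun 1-79 + anti-pSer73 cJun; cpd titration, 15 min RT; ATP 10 uM start; Tris pH 7.6, MgCl2, DTT, vanadate; beads in EDTA buffer; AlphaScreen.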

[7] = molecular target: 3',5'-cyclic-AMP phosphodiesterase 4B (Homo sapiens) (UniProt Q07343); assay: qHTS Assay for Inhibitors of PDE-IV (AID 607; active = well fitted activation curve with a large enough effect in the main read-out, with a control signal flat, not every such curve was filed as active; also: % of control where 0% means no effect); conditions: HEK293 ACTOne CNG channel cells, membrane potential fluorescence; series mostly up to 22.9 µM
How it was run: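 Live HEK293 cells with a modified cyclic nucleotide-gated (CNG) channel report intracellular cAMP via membrane-potential dye fluorescence (ex 535/em 590 nm). Endogenous PDE-IV was targeted. Compounds were tested at up to 22.9 uM final; RO 20-1724 100 uM served as control.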

[8] = molecular target: Cytochrome P450 3A4 (Homo sapiens) (UniProt P08684); assay: qHTS Assay for Inhibitors and Substrates of Cytochrome P450 3A4 (AID 884); conditions: recombinant CYP3A4, Luciferin-PPXE luminescence; series mostly up to 57.1 µM; also: potency is read from the fitted curve at half-maximal effect; nearly all actives have a fitted effect of over 50% in size
How it was run: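 Luminescent readout of luciferin produced by CYP3A4 (20 nM) dealkylation of Luciferin-PPXE, 25 uM (its KM). NADPH-driven reaction ran 60 min at RT after 10 min compound preincubation; data scaled to 57 uM ketoconazole as 100% inhibition.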

[9] = molecular target: Cytochrome P450 3A4 (Homo sapiens) (UniProt P08684); assay: qHTS Assay for Activators of Cytochrome P450 3A4 (AID 885); conditions: recombinant CYP3A4, Luciferin-PPXE luminescence, 60 min; series mostly up to 57.1 µM; also: nearly all actives have a fitted effect of over 65% in size
How it was run: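 Using 20nM recombinant human CYP3A4 in potassium phosphate (200mM), substrate Luciferin-PPXE at 25uM, luminescent luciferin detection followed a 60-min RT NADPH reaction; data scaled to 57 uM ketoconazole.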

[10] = molecular target: Cytochrome P450 2D6 (Homo sapiens) (UniProt P10635); assay: qHTS Assay for Inhibitors and Substrates of Cytochrome P450 2D6 (AID 891); conditions: recombinant CYP2D6, luciferin-ME EGE luminescence; series mostly up to 57.1 µM; also: potency is read from the fitted curve at half-maximal effect; nearly all actives have a fitted effect of over 60% in size
How it was run: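 Luminescent read-out of luciferin formed by 5 nM human CYP2D6 demethylating 30 uM Luciferin-ME EGE (Km level) over 60 min at room temperature after NADPH regeneration addition. Data normalized to full inhibition by 1.43 uM quinidine.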

[11] = Primary qHTS for small molecule stabilizers of the endoplasmic reticulum resident proteome: Secreted ER Calcium Modulated Protein (SERCaMP) assay (AID 1508630); conditions: SH-SY5Y GLuc-SERCaMP (Gaussia luciferase released on ER calcium loss) secretion, thapsigargin, luminescence; series mostly up to 38.4 µM; also: % is scaled to controls: 0 for no effect and ±100 for the full control effect
How it was run: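 The SH-SY5Y reporter protocol was run at 3 concentrations up to 38.3 uM (primary) or 11 concentrations (follow-up): 16 h compound, 100 nM thapsigargin for 4 h, then extracellular luciferase luminescence.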

[12] = NFAT Signaling Pathway (AID 444; active = well fitted curve in either direction with a large enough effect, not every such curve was filed as active); conditions: Jurkat NFAT-bla M1, carbachol, beta-lactamase ratio, 5 h; at 7.69 µM (top of the series) unless noted
How it was run: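 Jurkat cells with NFAT-driven β-lactamase reporter and co-expressed M1 receptor, stimulated with carbachol (final 1 uM, ~EC50), compound titration, 5 h at 37 °C. CCF4 loaded 1 h at RT; 460/530 nm ratio gave %activity and AC50.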

[13] = molecular target: Glucocorticoid receptor (Homo sapiens) (UniProt P04150); assay: GR-GFP Redistribution (AID 450;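 active = compounds whose dose series gives a full or clear partial fitted curve of increased nuclear translocation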; also: potency is read from the fitted curve at half-maximal effect); conditions: U2OS GR-GFP nuclear translocation, laser cytometry, 2 h
[14] = qHTS Assay for Identification of Small Molecule Agonists for Hypoxia Response Element Signaling Pathway (AID 914; active = well fitted activation curve with a large enough effect in the signal ratio, with a control signal flat, not every such curve was filed as active; the % refers to the signal ratio; also: potency is read from the fitted curve at half-maximal effect); conditions: ME-180 (cervical carcinoma) HRE-bla reporter, beta-lactamase ratio, CoCl2, 17 h; activation: hits give high values
How it was run: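 HRE-bla ME-180 assay for agonist-like enhancement of an EC50 CoCl2 stimulus: 17 h at 37 degrees Celsius, CCF4 for 2.5 h, ratiometric 460/530 nm signal converted to %Activity and fitted to AC50.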

[15] = molecular target: Cytochrome P450 2C19 (Homo sapiens) (UniProt P33261); assay: qHTS Assay for Inhibitors and Substrates of Cytochrome P450 2C19 (AID 899); conditions: recombinant CYP2C19, luciferin-H EGE luminescence; series mostly up to 57.1 µM; also: nearly all actives have a fitted effect of over 60% in size; also: potency is read from the fitted curve at half-maximal effect
How it was run: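 Signal comes from luciferase acting on luciferin released by CYP2C19-mediated hydroxylation of Luciferin-H EGE, 10uM (KM). Assay mix: 5nM enzyme, 50mM KPO4; 60 min at 37C with NADPH regeneration. Data normalized against 57uM ketoconazole.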

[16] = Confirmation and Secondary Assay for Modulators of Hemoglobin Beta Chain Splicing at IVS2 654 locus (AID 910); conditions: HeLa EGFP-654 splicing reporter, GFP fluorescence, 48 h; series mostly up to 38.3 µM;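 also: HeLa cells stably carrying EGFP split by mutant beta-globin IVS2-654 intron; % of control where 0% means no effect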
How it was run: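 HeLa cells stably expressing EGFP interrupted by β-globin IVS2-654 intron, seeded overnight in Opti-MEM/2% FCS, then treated 2 days at 37 °C. Restored splicing read as total peak GFP intensity per well by laser scanning cytometry (488 nm excitation, 500–520 nm emission); 500 nM antisense PNA as control.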

[17] = Confirmation and Secondary Assay for Modulators of Hemoglobin Beta Chain Splicing at IVS2 705 locus (AID 930); conditions: HeLa EGFP-705 splicing reporter, GFP fluorescence, 48 h; series mostly up to 38.3 µM;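 also: HeLa cells stably expressing the EGFP-705 splicing reporter; GFP fluorescence per well restored by corrected splicing of the IVS2-705 intron in EGFP; % of control where 0% means no effect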
How it was run: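 HeLa IVS2-705 EGFP reporter cells, 500/well, compound 2 d at 37C; correct splicing yields fluorescent EGFP. Control: 500 nM antisense PNA. Read-out: total peak GFP intensity.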

[18] = molecular target: Ubiquitin carboxyl-terminal hydrolase 1 (Homo sapiens) (UniProt O94782); assay: Inhibitors of USP1/UAF1: Pilot qHTS (AID 504865); conditions: purified USP1/UAF1, Ub-rhodamine cleavage fluorescence; series mostly up to 54.9 µM;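 also: rhodamine fluorescence freed from ubiquitin-rhodamine substrate followed over time; top concentration of the series differs between compounds; % is scaled to controls: 0 for no effect and ±100 for the full control effect; nearly all actives have a fitted effect of over 35% in size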
How it was run: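 USP1/UAF1 complex (1nM) preincubated with compound 15 min at room temperature, then Ub-Rho substrate (150nM final) added. Fluorescence read kinetically at 480/540 nm, 6 reads every 60 seconds. Buffer: 50mM HEPES pH 7.8, 0.5mM EDTA, 0.1 mg/ml BSA, 1mM TCEP, 0.01% Tween-20.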

[19] = molecular target: Cytochrome P450 2C9 (Homo sapiens) (UniProt P11712); assay: qHTS Assay for Inhibitors and Substrates of Cytochrome P450 2C9 (AID 883); conditions: recombinant CYP2C9, luciferin-H luminescence, 60 min; series mostly up to 57.1 µM; also: nearly all actives have a fitted effect of over 60% in size; also: potency is read from the fitted curve at half-maximal effect
How it was run: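 Signal: luciferase luminescence reporting luciferin produced by CYP2C9. Conditions: 10nM enzyme, Luciferin-H 100uM at KM, 25mM KPO4, 37C, 60 min NADPH-driven reaction. Reference: 57uM sulphaphenazole as 100% inhibition.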

Sequence of Cytochrome P450 3A4 (Homo sapiens) (P08684 whole entry, looked up): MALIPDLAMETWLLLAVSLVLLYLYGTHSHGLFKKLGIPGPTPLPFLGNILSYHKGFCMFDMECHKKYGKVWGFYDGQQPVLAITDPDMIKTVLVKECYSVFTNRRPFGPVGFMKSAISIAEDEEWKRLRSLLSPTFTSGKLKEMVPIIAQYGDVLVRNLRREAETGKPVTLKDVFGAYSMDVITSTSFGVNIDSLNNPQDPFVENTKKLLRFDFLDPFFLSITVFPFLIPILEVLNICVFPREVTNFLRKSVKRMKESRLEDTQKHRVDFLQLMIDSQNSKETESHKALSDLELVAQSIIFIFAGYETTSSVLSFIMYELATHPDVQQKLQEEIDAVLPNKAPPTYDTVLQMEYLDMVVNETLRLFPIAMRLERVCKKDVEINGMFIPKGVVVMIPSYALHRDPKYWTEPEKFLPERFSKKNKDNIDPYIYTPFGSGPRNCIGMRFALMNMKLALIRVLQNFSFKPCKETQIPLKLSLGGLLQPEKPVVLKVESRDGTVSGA
Sequence of Cytochrome P450 1A2 (Homo sapiens) (P05177 whole entry, looked up): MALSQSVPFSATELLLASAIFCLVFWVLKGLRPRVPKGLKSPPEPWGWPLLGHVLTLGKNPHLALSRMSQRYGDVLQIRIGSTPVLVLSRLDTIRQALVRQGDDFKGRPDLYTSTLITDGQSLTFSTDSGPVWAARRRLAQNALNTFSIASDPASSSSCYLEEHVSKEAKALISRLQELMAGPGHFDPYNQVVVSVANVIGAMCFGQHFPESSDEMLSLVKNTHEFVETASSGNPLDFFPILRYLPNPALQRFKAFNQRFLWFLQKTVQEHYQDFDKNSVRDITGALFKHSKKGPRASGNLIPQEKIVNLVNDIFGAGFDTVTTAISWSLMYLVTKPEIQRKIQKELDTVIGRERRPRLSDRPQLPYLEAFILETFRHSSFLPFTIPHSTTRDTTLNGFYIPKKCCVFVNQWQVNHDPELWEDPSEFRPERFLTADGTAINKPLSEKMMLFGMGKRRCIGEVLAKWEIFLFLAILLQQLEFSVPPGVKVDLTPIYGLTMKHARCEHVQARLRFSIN
Sequence of Lysosomal acid glucosylceramidase (Homo sapiens) (P04062 whole entry, looked up): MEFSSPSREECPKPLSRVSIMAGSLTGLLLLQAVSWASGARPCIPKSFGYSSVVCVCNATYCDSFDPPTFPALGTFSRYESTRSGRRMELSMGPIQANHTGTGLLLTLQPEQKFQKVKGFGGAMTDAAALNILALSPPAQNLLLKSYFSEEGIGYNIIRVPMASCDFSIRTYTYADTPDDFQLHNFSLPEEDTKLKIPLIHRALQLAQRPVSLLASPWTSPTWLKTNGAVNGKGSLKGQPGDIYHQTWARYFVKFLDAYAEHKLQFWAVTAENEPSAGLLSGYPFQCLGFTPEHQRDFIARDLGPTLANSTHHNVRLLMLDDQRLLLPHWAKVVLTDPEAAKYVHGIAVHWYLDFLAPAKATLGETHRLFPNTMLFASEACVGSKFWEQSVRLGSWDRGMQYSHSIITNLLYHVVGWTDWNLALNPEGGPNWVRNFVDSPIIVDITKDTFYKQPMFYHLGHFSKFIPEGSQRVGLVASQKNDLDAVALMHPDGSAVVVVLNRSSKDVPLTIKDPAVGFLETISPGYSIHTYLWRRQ
Sequence of Glucocorticoid receptor (Homo sapiens) (P04150 whole entry, looked up, the tested form may be a part): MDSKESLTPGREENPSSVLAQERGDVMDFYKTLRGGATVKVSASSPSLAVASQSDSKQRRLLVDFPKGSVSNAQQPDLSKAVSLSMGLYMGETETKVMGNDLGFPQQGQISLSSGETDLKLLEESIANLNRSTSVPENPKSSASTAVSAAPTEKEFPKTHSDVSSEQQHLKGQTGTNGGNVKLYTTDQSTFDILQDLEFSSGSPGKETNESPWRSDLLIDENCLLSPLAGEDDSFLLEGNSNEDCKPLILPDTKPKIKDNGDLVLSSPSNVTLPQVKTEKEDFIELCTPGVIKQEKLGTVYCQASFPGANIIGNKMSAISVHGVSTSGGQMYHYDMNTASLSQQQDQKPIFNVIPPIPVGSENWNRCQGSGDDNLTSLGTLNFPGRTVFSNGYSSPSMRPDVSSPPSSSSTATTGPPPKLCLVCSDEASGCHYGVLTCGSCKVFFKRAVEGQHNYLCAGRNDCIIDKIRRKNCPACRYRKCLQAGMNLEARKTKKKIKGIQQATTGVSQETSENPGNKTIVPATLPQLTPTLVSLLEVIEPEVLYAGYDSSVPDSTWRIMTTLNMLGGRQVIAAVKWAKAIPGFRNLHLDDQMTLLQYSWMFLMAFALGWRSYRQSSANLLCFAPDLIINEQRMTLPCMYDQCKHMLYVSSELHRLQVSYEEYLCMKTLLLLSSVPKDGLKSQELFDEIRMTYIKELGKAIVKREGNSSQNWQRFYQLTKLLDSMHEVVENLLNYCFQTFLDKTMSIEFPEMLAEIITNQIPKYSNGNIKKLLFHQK
Sequence of Cytochrome P450 2C19 (Homo sapiens) (P33261 whole entry, looked up): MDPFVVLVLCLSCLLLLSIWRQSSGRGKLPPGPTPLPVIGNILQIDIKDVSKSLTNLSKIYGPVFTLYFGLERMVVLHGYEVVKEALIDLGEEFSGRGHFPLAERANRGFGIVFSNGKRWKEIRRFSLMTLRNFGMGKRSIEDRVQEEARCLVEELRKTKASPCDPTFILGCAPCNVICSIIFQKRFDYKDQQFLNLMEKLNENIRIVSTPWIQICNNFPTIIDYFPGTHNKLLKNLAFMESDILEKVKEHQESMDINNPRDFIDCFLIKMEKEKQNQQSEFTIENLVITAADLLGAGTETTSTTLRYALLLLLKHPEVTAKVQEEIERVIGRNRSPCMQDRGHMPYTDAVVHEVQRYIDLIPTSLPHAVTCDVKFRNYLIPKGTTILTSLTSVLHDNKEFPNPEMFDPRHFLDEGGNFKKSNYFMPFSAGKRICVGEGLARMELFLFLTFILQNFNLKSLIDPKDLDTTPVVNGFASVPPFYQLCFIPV
Sequence of Cytochrome P450 2D6 (Homo sapiens) (P10635 whole entry, looked up): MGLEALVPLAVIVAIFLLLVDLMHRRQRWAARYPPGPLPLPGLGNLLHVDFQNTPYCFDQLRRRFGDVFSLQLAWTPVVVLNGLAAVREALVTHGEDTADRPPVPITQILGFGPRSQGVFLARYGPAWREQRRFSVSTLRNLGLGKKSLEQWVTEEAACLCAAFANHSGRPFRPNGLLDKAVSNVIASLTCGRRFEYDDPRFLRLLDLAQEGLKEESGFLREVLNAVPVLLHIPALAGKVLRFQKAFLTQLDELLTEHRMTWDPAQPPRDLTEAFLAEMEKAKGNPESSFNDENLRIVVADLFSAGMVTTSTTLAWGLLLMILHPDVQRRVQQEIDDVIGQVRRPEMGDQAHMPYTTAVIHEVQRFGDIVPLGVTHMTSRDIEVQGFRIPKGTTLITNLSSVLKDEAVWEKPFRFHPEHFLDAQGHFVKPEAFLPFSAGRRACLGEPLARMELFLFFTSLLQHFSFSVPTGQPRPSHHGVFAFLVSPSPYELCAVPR
Sequence of Ubiquitin carboxyl-terminal hydrolase 1 (Homo sapiens) (O94782 whole entry, looked up): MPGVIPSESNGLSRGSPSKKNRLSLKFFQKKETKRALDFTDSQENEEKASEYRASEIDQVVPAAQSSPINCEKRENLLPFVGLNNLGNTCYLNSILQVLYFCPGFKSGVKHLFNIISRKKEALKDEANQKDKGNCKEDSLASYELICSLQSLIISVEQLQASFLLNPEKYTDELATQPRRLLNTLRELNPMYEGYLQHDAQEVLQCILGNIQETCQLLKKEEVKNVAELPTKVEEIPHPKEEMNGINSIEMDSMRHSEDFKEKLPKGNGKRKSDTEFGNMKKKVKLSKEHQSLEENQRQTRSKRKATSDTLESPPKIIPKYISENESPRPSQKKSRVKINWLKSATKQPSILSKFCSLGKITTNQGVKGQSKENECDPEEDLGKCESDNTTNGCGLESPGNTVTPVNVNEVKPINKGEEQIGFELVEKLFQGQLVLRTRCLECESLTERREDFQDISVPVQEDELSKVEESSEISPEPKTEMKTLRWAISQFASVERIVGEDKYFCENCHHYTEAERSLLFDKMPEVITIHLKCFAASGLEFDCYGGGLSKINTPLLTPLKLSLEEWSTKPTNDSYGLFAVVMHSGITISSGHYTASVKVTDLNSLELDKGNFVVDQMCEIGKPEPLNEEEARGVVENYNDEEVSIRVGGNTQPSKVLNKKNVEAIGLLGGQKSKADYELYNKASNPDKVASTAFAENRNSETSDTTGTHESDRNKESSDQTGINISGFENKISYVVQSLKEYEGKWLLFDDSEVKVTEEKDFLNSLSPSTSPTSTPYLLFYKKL
Sequence of 3',5'-cyclic-AMP phosphodiesterase 4B (Homo sapiens) (Q07343 whole entry, looked up): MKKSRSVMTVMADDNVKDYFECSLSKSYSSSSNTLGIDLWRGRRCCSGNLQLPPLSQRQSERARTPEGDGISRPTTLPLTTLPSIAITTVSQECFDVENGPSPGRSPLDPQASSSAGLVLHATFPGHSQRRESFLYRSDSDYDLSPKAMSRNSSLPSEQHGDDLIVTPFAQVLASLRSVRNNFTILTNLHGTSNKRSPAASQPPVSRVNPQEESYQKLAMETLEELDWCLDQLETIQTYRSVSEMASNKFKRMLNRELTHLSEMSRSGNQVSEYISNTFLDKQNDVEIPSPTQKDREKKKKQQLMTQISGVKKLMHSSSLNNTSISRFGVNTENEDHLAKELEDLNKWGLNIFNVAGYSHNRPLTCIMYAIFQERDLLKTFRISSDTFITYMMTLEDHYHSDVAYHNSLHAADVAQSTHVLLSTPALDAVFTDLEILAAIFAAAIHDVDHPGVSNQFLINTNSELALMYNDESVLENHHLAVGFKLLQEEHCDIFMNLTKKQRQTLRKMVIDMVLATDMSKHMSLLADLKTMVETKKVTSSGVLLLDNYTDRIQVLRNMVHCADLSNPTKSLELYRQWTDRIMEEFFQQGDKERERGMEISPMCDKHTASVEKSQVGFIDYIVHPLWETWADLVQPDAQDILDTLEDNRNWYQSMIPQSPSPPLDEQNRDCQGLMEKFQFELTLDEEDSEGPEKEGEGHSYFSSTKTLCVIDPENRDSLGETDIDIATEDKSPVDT

Row | SMILES | Potency [1] [µM] | activity change, negative = inhibition [2] [%] | Potency [3] | activity, negative = inhibition [4] [%] | Potency [5] [µM] | Potency [6] | Potency [7] | Potency [8] | Potency [9] | Potency [10] | outcome [11] | activity change, negative = inhibition [12] [%] | Potency [13] [µM] | Potency [14] | Potency [15] | Potency [16] | outcome [17] | Potency [18] | Potency [19]
1 | O=C(c1ccco1)N1CCC2(CCCN(Cc3ccncc3)C2)CC1 | > 11.4 | -1.32 | 15.8 µM (active) | -14.4 | > 46 | inactive | inactive | 5.01 µM (active) | inactive | 3.16 µM (active) | inactive | – | – | – | – | – | – | – | –
2 | Cn1cc(-c2nc3cnc(Oc4ccccc4)nc3n(CCC#N)c2=O)c2ccccc21 | > 11.4 | 5.74 | 3.16 µM (active) | – | > 46 | inactive | inactive | – | inactive | – | inactive | 7.14 | > 9.22 | 3.16 µM (active) | – | – | – | – | –
3 | Cn1cccc1C(=O)N1CCC2(CC1)CCN(c1cccc(-c3ccccc3)c1)CC2 | > 11.4 | -12.9 | 20 µM (active) | -8.63 | > 46 | – | inactive | – | – | – | inactive | 16.5 | – | – | – | – | – | – | –
4 | O=C(Oc1ccccc1)N1CCC[C@@]2(CCN(c3ccccn3)C2)C1 | > 11.4 | 7.28 | 7.94 µM (active) | 9.87 | > 46 | inactive | – | – | inactive | – | inactive | -24.6 | – | – | 5.01 µM (active) | – | – | – | –
5 | N#Cc1ccc(CN2CCCC3(CCN(S(=O)(=O)c4ccccc4)CC3)C2)cc1 | > 11.4 | -11.3 | inactive | -1.86 | > 46 | inactive | inactive | 3.16 µM (active) | inactive | 0.631 µM (active) | inactive | – | – | – | – | – | – | – | –
6 | Clc1ccccc1-c1cc(NCc2cccnc2)ncn1 | > 11.4 | -5.3 | 3.16 µM (active) | 6.36 | > 46 | inactive | inactive | – | inactive | – | inactive | – | > 46 | – | – | inactive | inactive | inactive | –
7 | COc1ccc2[nH]cc(CCNc3nc(-c4ccccc4CN(C)C)nc4ccccc34)c2c1 | > 11.4 | -0.774 | 25.1 µM (active) | – | > 46 | inactive | inactive | – | inactive | – | inactive | -26.8 | > 46 | – | – | inactive | inactive | inactive | –
8 | COc1ccc(CNc2ncncc2-c2ccc3c(c2)OCO3)c(OC)c1 | > 11.4 | 11.1 | 0.501 µM (active) | -6.57 | > 46 | inactive | – | 0.126 µM (active) | inactive | 0.794 µM (active) | inactive | – | > 46 | – | – | inactive | inactive | inactive | –
9 | COc1ccccc1CN1CC2(CCN(S(=O)(=O)c3ccccc3)CC2)C1 | > 11.4 | 18.5 | inactive | 7.2 | > 46 | inactive | inactive | – | inactive | – | inactive | – | – | – | inactive | – | – | – | inactive
10 | O=S(=O)(c1ccccc1)N1CCC2(CCCN(Cc3ccncc3)C2)CC1 | > 11.4 | -20.2 | 12.6 µM (active) | -3.44 | > 46 | inactive | inactive | 3.98 µM (active) | inactive | – | inactive | – | – | – | 0.316 µM (active) | – | – | – | –
11 | O=C(c1ccncc1)N1CCC2(CC1)CCN(c1ncccn1)CC2 | > 11.4 | -2.2 | 20 µM (active) | – | > 46 | inactive | inactive | – | – | – | inactive | 11.7 | – | – | 2.51 µM (active) | – | – | – | –
12 | O=C(c1cccc(F)c1)N1CCC2(CCCN(Cc3ccncc3)C2)CC1 | > 11.4 | -4.41 | 15.8 µM (active) | -4.85 | > 46 | inactive | inactive | – | inactive | 7.94 µM (active) | inactive | – | – | – | – | – | – | – | 0.631 µM (active)
13 | O=C(c1ccncc1)N1CCC2(CCCN(Cc3ccccc3)C2)CC1 | > 11.4 | -9.7 | inactive | -8.26 | > 46 | inactive | inactive | – | inactive | – | inactive | – | – | – | – | – | – | – | –
